The list is a sample of the results. The true hit rate is not given.
B1: il2ra_site1_1z92_normal_mot_HHH_b2_05238_af2_000000252_0001_38_55_H_._HHH_b1_01495_af2_0002_0000300012_0000001_0_af2pred_0001_af2pred_1 (protein)
chain: SSSSSKEESLELAERAARRAIEAGNERSARRLLKFVIEAAEELGNEELLEELEELLERLESSSSS
B2: il2ra_site2_2erj_sap_29_mot_dcd9809507f71d420582ead1f1e1bbb3_0001_000000226_0001_37_50_H_._HHH_b1_02896_af2_0001_0000500038_0000001_0_0001 (protein)
chain: SSSSSSLHELYELANRLMHALSNGDEELLEELLEELEELAKELQSDTAREIVENIRRRLSSSSSS
B3: il2ra_site1_1z92_sap_17_mot_c66c727fe7b11027095aa3ef302aaf37_0001_000000167_0001_38_52_H_._665b9007e6d0b9979c9b0c82f83b8fcc_0001_0001_0000200023_0000001_0_0001 (protein)
chain: SSSSDSRERIEELAEFLARDIKMTGNPWARRLLELLLEKAEKLGDEELREIIEQLLEELRSSSSS
B4: il2ra_site1_3nfp_sap_16_mot_HHH_b1_00461_af2_000000238_0001_1_17_H_._HHH_b2_08025_0001_0000300024_0000001_0_0001_af2pred_0001_af2pred_swapped (protein)
chain: SSSSSRILRFLEELARKAFERNDKKQLEAILKLIRKAAKQFKDEEVEELLELVEELLKKLSSSSS
B5: il2ra_site2_2erj_normal_mot_HHH_b1_05204_000000269_0001_1_15_H_._HHH_b1_00954_0001_0000200014_0000001_0_1_af2pred_0001_af2pred (protein)
chain: SSSSDLEEELRRLLEELEELVKEGDEKKFMEVALRVAKLVIENNDEEAAKLLLRLLRELRSSSSS
B6: il2ra_site2_2erj_sap_27_mot_HHH_b1_08185_000000063_0001_41_55_H_._HHH_b1_03158_0001_0000300009_0000001_0_0001_af2pred_0001_1_af2pred_swapped (protein)
chain: SSSDAQERAREVLEEVIELLRQGNHEEAKKLLEEAREILEELGDRAAVRLIEAALRLLESLSSSS
B7: il2ra_site2_2erj_sap_22_mot_c2bf78bdce995293a161f7082e24b401_0001_af2_000000082_0001_17_32_H_._HHH_b2_05133_0001_0000600016_0000001_0_0001 (protein)
chain: SSSSDEELHEIFELLSLLLEAIQKGDDELFKKLVEEVRQLIEEKGSPNLREILEWLERHFHSSSS
B8: il2ra_site2_3nfp_normal_mot_HHH_b1_04264_000000089_0001_1_18_H_._332cd829babfe32ea4315b179459513b_0001_1_0001_0000100003_0000001_0 (protein)
chain: SQEVFEVIHKLREEGDPELAISLFALLAELLLHPENEELREKLEELLEIIKKNPEEAREVARKLP
B9: il2ra_site2_2erj_normal_mot_HHH_b1_07741_000000192_0001_1_20_H_._9b1ece5d1ebc94355a99c96473898622_0001_1_af2_0001_0000300001_0000001_0 (protein)
chain: DQEEFLRRAARENPETFIRYAELLAKDAGNPELLKLVEELKEEVEKGEIPPEEAAELVVEVLEEL
B10: il2ra_site2_2erj_sap_23_mot_HHH_b1_06697_000000025_0001_41_54_H_._HHH_b2_03690_0001_0000400021_0000001_0_0001 (protein)
chain: SSSSDYEERVKELLEELRELLEEGDEEKFEELVFEVSQLIFENNDFELFAELTEIFEEFIRSSSS
B11: il2ra_site1_2b5i_normal_mot_HHH_b2_04910_000000118_0001_1_19_H_._HHH_b1_05884_0001_0000500029_0000001_0 (protein)
chain: SSSSSEETRELQELFREADELDRRGNEEEAEEVLREAIELARQAGSRSMLKMLESALKELGSSSS
B12: il2ra_site1_3nfp_normal_mot_HHH_b1_05523_000000027_0001_1_19_H_._HHH_b1_07881_af2_0001_0000100003_0000001_0_af2pred_0001_af2pred_1 (protein)
chain: SSSSTEVSRRVLELIEEALELAQNGNPEEAEEVLREALKLAEEAGNESTARFIRKALEQSSSSSS
B13: il2ra_site1_3nfp_sap_10_mot_cc4219192d8ccd35c40e7b68f9a57604_0001_af2_000000124_0001_16_32_H_._HHH_b2_07250_0001_0000100001_0000001_0_0001 (protein)
chain: SSSSSEIEEEVRELLEEAEQLLKEGDWEEAAKVVEEAMKLASQANDDELDQLIMEWVRKLSSSSS
B14: il2ra_site1_3nfp_sap_18_mot_HHH_b2_03549_000000219_0001_1_18_H_._HHH_b1_06169_0001_0000200013_0000001_0_0001 (protein)
chain: NDERVASKLVEEAARSAGVDEVEVSVSNGTLHVEVSGGDRAARRVEEAAKQIAEWLGVEVEVTFE
B15: il2ra_site1_3nfp_normal_mot_HHH_b1_01231_af2_000000170_0001_1_16_H_._HHH_b1_02076_0001_0000200037_0000001_0_af2pred_0001_af2pred_1_swapped (protein)
chain: SSSSSSREELELKERVLRLLARIRDPEEARRVLEEAEELAKELGDERLLEELEKLLKRLGSSSSS
B16: il2ra_site2_3nfp_sap_21_mot_HHH_b1_06577_af2_000000152_0001_20_36_H_._HHH_b2_07686_0001_0000600063_0000001_0_0001 (protein)
chain: SSSSDEDEERVEKLIEEIERLLEEGDRDEAARLLLEATELAARINNDELARKLLELFLKIQSSSS
B17: il2ra_site2_3nfp_normal_mot_HHH_b1_03851_000000147_0001_21_38_H_._HHH_b1_04525_0001_0000600036_0000001_0 (protein)
chain: SSSSDEERREARELFEELQELLEENDKHAVFEVLMELFELAARTGDEEAARLVLEIYAQLRSSSS
B18: il2ra_site2_2erj_sap_10_mot_HHH_b1_08207_af2_000000250_0001_43_57_H_._HHH_b2_03076_0001_0000100015_0000001_0_0001 (protein)
chain: SSSSDWLHRLYELANRITELASRGNPEEAREVLEELQELAEEANSDNAKWVAEALEKHLNSSSSS
B19: il2ra_site2_3nfp_sap_16_mot_HHH_b1_03316_000000041_0001_39_56_H_._702997820559c2f17efcc64b63c1c749_0001_1_0001_0000200016_0000001_0_0001_af2pred_0001_1_af2pred_ … (protein)
chain: DSEKELFKEALEEGDPALIDAVALAIALAERGKPPEEIEKSVERWLRAQGVPPEEIEEILELLRK
B20: il2ra_site2_3nfp_normal_mot_HHH_b2_01406_000000272_0001_41_55_H_._HHH_b2_00362_0001_0000600032_0000001_0 (protein)
chain: SSSSSDEEEEELEERLEKALEEGDKHLAAQLAAELSELLARLNDPETAVRLAVKVLEFVLSSSSS
B21: il2ra_site2_3nfp_sap_26_mot_HHH_b1_07277_000000260_0001_23_39_H_._HHH_eva_0486_af2_0001_0000400016_0000001_0_0001 (protein)
chain: SAELARRIVELVRRGDPVAEALFALLADVAYKGDPELERLLEEALEALERGNPEEAEEIVRKALK
B22: il2ra_site1_2b5i_sap_17_mot_143f78fc0439b137266e145e81963a82_0001_1_af2_000000250_0001_37_51_H_._2548690152cc24afdf538b66510d0e06_0001_0001_0000200012_0000001_0 … (protein)
chain: SSSSDEKYDEVERLFKKALELRRAGKKEEAKEVLEEALKIAEEAKDEKLVEELKRFLELLSSSSS
B23: il2ra_site2_2erj_normal_mot_HHH_b1_00210_af2_000000043_0001_43_57_H_._HHH_b1_00702_0001_0000100006_0000001_0 (protein)
chain: SSSSDREEVEELLKELEEAYEEGDEEKFEELASRASVLIFQIGDFELWSELAELFAKLNKSSSSS
B24: il2ra_site1_2b5i_normal_mot_HHH_b1_08745_af2_000000166_0001_39_57_H_._HHH_b1_02799_0001_0000100008_0000001_0_af2pred_dldesign_0_af2pred (protein)
chain: SSSSSPEGKEVLRLLEEAEAALKAGDEAGARALLEKALEIAKKAKSNLFVKFVEAALKALESSSS
B25: il2ra_site1_1z92_sap_15_mot_HHH_b2_05498_000000253_0001_19_35_H_._HHH_b1_00069_0001_0001500068_0000001_0_0001_af2pred_0001_af2pred_1 (protein)
chain: SEEEEHIRELIEQIPDPELAEAIKKDFEQALERGIPPERVVRALLRAARLDGDPHAEELLEKALR
B26: il2ra_site1_2b5i_sap_11_mot_HHH_b1_06900_af2_000000048_0001_21_36_H_._a1725d017d863e7f4c76c21e96fab134_0001_1_af2_0001_0000100009_0000001_0_0001_af2pred_0001_af … (protein)
chain: SSSSSTLAQKAAELLEEANEADRNGDPEEARKLLEEAEKIAEEAGSKSLLRSIRVALEQLSSSSS

target: il2ra, P01589; experiment: yeast display titration
Sequence (P01589 whole entry): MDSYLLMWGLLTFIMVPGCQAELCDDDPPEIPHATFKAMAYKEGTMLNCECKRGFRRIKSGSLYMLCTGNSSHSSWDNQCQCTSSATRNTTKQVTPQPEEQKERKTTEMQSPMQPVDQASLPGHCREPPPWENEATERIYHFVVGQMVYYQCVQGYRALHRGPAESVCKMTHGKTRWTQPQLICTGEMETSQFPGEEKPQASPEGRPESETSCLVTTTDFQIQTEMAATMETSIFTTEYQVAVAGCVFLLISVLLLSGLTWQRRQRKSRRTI

Apparent Kd, inactive:
B1 no binding seen, B2 no binding seen, B3 no binding seen, B4 no binding seen, B5 no binding seen, B6 no binding seen, B7 no binding seen, B8 no binding seen, B9 no binding seen, B10 no binding seen, B11 no binding seen, B12 no binding seen, B13 no binding seen, B14 no binding seen, B15 no binding seen, B16 no binding seen, B17 no binding seen, B18 no binding seen, B19 no binding seen, B20 no binding seen, B21 no binding seen, B22 no binding seen, B23 no binding seen, B24 no binding seen, B25 no binding seen, B26 no binding seen

Source: publication PMC10163288
